The values below come from PubChem BioAssay (NCI).

Among the test systems are T-47D breast; BT-549 breast; MDA-MB-435 melanoma; SW-620 colon; MCF7 breast; HCT-116 colon; KM12 colon; HCC-2998 colon.
Common to all, as to test: NCI-60 one-dose screen, 48 h (100 = growth as untreated, 0 = no growth, -100 = all killed)
Holding throughout (conditions): 10 µM unless noted

About 83,000 compounds went through this panel and 20% of them were active in at least one assay; those are over-represented in the sample as a whole.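 Values shown are percent growth following 48 h exposure of cells in 96-well plates to a single concentration of compound; below 10 was considered active.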 A number with no mark means an inactive call. Active and inactive are the calls of the source.

Turning to `CCOC(=O)Oc1c(OC)cc(C(=O)c2ccc(OC)c(O)c2OC)cc1OC`, the growth in the test with T-47D breast was 43.8%; with BT-549 breast it was 40.1%; with MDA-MB-435 melanoma, -47.4% (active); in the test with SW-620 colon, 20.5%; in the test with MCF7 breast, 19.5%; with HCT-116 colon it was 9.57% (active). In addition, in the test with KM12 colon, the growth is 25.7%.

`O=C(/C(=C/c1ccc([N+](=O)[O-])cc1)SCc1ccc(F)cc1)c1ccc(F)cc1`: the growth was 79.8% in the test with T-47D breast; 98.2% in the test on BT-549 breast; 85% with MDA-MB-435 melanoma; -27.5% (active) in the test with SW-620 colon; 9.8% (active) with MCF7 breast; -25.2% (active) in the test on HCT-116 colon. Further, in the test on KM12 colon, the growth was 59.8%.

In the case of `O=C(Nc1ccccc1)Nc1ccc2cc3ccc(NC(=O)Nc4ccccc4)cc3nc2c1`, the growth in the test on T-47D breast was -3.77% (active); with BT-549 breast it was 86.2%; in the test with MDA-MB-435 melanoma, 21.9%; with SW-620 colon, -62.7% (active); in the test with MCF7 breast it was 27.2%; with HCT-116 colon it was -57.1% (active). In addition, the growth in the test with KM12 colon was 38.9%.

On to `COc1ccc(C(=O)c2nc3ccccc3n2CC(=O)c2ccc(Cl)cc2)cc1`, for which the growth was 35.2% in the test with T-47D breast; 47.9% in the test with BT-549 breast; -55.4% (active) with MDA-MB-435 melanoma; 15.8% with SW-620 colon; 11.9% in the test on MCF7 breast; 10.3% in the test with HCT-116 colon. Besides, in the test with KM12 colon, the growth was 28.4%.

Consider `O=C(CCN1CCCC1)Nc1ccc2c(NCCCCc3ccccc3)c3ccccc3nc2c1`, for which the growth in the test on T-47D breast is -27.2% (active); in the test with BT-549 breast, 56.9%; with MDA-MB-435 melanoma, -91.2% (active); in the test on SW-620 colon, -60.5% (active); in the test with MCF7 breast, -75.9% (active); with HCT-116 colon, -70.8% (active). Also, the growth in the test on KM12 colon was -79.1% (active).

Turning to `O=C(Nc1cccc(C2=NCCN2)c1)c1ccc(-c2ccc(C(=O)Nc3cccc(C4=NCCN4)c3)cc2)cc1`, the growth in the test with T-47D breast is 58.5%; with BT-549 breast it was 93.4%; in the test with MDA-MB-435 melanoma, 57.4%; in the test with SW-620 colon, 69.2%; in the test on MCF7 breast it was 18.5%; in the test with HCT-116 colon it was 72.7%. Further, in the test with KM12 colon, the growth was 60.4%.

With `O=C(Nc1cccc(C(=O)N2CCc3ccc(Cl)cc32)c1)c1ccco1`, the growth was 33.6% in the test with T-47D breast; 37.2% with BT-549 breast; -2.72% (active) in the test on MDA-MB-435 melanoma; 29.8% with SW-620 colon; 18.9% in the test with HCT-116 colon; 68% in the test with HCC-2998 colon. The growth with KM12 colon was 33.6%.

As to `NC(=NCCCOc1ccc(F)cc1)Nc1ccc(Cl)cc1`, the growth in the test with T-47D breast is 18.6%; with BT-549 breast it was 52.8%; in the test with MDA-MB-435 melanoma it was 46.8%; in the test with SW-620 colon it was 56.9%; with MCF7 breast, 7.28% (active); in the test on HCT-116 colon it was 16.5%. Further, the growth in the test with KM12 colon is 76.7%.

On to `COc1ccc2c(c1)C(=O)CC(c1ccccc1OC)O2` (configuration not stated), for which the growth in the test on T-47D breast is 91.1%; in the test with BT-549 breast, 96.5%; with MDA-MB-435 melanoma it was 100%; in the test with SW-620 colon, 103%; in the test with MCF7 breast it was 83.8%; in the test with HCT-116 colon, 103%. Also, the growth in the test with KM12 colon is 102%.

Turning to `N#Cc1cc(-c2nc3ccccc3s2)c(=O)n(NS(=O)(=O)c2ccccc2)c1N`, the growth with T-47D breast is 94.5%; with BT-549 breast it was 98.2%; with MDA-MB-435 melanoma, 102%; with SW-620 colon, 100%; with MCF7 breast it was 105%; in the test on HCT-116 colon it was 109%. Moreover, in the test on KM12 colon, the growth was 103%.

In the case of `CN(C)CCn1c2ccc(Br)cc2c2nc3ccccc3nc21`, the growth was 38.4% with T-47D breast; 84.4% in the test on BT-549 breast; 41.8% in the test with MDA-MB-435 melanoma; 17.5% in the test with SW-620 colon; 18.2% in the test on HCT-116 colon; 47.3% in the test on HCC-2998 colon. Moreover, the growth in the test on KM12 colon was 35%.

Take `C=C1C(=O)O[C@H]2[C@H]1CC/C(CNS(=O)(=O)c1cccc3ccccc13)=C\CC[C@@]1(C)O[C@@H]21`: the growth in the test with T-47D breast is 24.5%; in the test with BT-549 breast, 37.2%; in the test on MDA-MB-435 melanoma, 38.1%; in the test on SW-620 colon, -34.9% (active); in the test with MCF7 breast, 16.2%; with HCT-116 colon, -60.7% (active). The growth in the test on KM12 colon is 85%.

For the molecule `Brc1ccc2[nH]cc(-c3cncn3CCc3ccccc3)c2c1`, the growth in the test with T-47D breast was 22.9%; with BT-549 breast, 41.3%; in the test on MDA-MB-435 melanoma, 57.5%; in the test with SW-620 colon it was 72.2%; in the test with HCT-116 colon, 43%; with HCC-2998 colon, 72.5%. In addition, the growth in the test on KM12 colon was 68%.

As to `CCCCOc1ccc(/C=N/Nc2cc(C)nc3ccc(Br)cc23)cc1`, the growth was 82.5% in the test with T-47D breast; 99% in the test with BT-549 breast; -4.43% (active) in the test on MDA-MB-435 melanoma; -70.5% (active) in the test with SW-620 colon; -69.6% (active) with HCT-116 colon; -53.9% (active) in the test on HCC-2998 colon. The growth with KM12 colon was -4.11% (active).

Consider `N#CC1C(C#N)C2c3ccccc3C=CN2C1C(=O)c1ccc(Br)cc1` (configuration not stated), for which the growth was 91.8% in the test with T-47D breast; 103% in the test on BT-549 breast; 100% in the test on MDA-MB-435 melanoma; 99.2% in the test with SW-620 colon; 92.5% in the test with MCF7 breast; 87.7% in the test on HCT-116 colon. In the test on KM12 colon, the growth is 99.2%.

Turning to `O=C(N/N=C/c1ccc(Oc2ccccc2)cc1)c1cnn2c1NC(c1ccccc1)C2` (configuration not stated), the growth with T-47D breast is 43%; in the test on BT-549 breast, 81.1%; in the test on MDA-MB-435 melanoma it was 4.46% (active); in the test with SW-620 colon, 42.1%; in the test on MCF7 breast, 17.7%; in the test with HCT-116 colon, 32.2%. Besides, the growth with KM12 colon is 44.7%.
